Data from PubChem BioAssay AID861 (The Scripps Research Institute Molecular Screening Center, 2007).
Among all 200,000 compounds or so, about 360 (0.18%) were called active. The list comes from a sample in which actives are over-represented; it also holds similar structures and randomly drawn compounds. A number with no mark means an inactive call. Cut-off read from the data, not from the text of the source: active = inhibition above about 25%; inactive = the rest.

Molecular target: Toll-like receptor 4 (Homo sapiens) + Myeloid differentiation primary response protein MyD88 (Homo sapiens) (UniProt O00206+Q99836)
Sequence (O00206 whole entry, looked up): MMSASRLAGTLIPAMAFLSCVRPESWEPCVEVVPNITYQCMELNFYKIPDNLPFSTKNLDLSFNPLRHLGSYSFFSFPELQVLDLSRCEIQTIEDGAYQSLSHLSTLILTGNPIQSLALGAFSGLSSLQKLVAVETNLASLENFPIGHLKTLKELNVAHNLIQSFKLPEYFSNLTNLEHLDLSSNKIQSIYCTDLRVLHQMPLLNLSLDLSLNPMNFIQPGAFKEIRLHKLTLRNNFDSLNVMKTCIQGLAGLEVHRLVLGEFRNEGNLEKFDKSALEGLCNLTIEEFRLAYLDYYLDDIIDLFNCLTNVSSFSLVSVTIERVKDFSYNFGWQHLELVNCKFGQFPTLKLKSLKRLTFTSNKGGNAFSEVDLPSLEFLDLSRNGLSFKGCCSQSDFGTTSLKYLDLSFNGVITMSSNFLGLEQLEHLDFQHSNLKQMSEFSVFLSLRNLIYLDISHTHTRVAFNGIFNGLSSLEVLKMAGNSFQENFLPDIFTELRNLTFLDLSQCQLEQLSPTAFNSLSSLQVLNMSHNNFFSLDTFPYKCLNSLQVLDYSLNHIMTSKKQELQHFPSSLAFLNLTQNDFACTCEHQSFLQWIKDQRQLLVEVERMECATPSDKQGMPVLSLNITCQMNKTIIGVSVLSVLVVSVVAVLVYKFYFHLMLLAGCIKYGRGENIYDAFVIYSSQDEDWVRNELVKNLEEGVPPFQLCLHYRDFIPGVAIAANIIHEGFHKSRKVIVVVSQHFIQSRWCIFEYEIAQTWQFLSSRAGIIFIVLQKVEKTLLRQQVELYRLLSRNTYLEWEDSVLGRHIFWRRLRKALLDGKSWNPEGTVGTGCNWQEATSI
Sequence (Q99836 whole entry, looked up): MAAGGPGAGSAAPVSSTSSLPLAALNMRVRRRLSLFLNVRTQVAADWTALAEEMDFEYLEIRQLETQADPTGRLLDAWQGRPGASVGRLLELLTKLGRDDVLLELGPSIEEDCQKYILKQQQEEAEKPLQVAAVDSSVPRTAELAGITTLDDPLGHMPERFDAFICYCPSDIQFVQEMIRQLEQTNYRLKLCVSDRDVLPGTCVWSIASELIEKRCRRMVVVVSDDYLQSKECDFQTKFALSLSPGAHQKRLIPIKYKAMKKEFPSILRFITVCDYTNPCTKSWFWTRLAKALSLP
Assay: disruptors of TLR4 binding to MyD88 – cell-based, HeLa CL3-4, BLA complementation, FRET ratio, primary screen (AID 861);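 note: 0% = vehicle and 100% = reference inhibitor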
Conditions: HeLa CL3-4 TLR4/MyD88 BLA complementation, at 8.4 µM, stronger effect = higher value

| Structure (SMILES) | inhibition |
| --- | --- |
| Cc1ccc(Oc2cc(NC(=O)CCCn3nc(C)c([N+](=O)[O-])c3C)cc([N+](=O)[O-])c2)cc1 | -10.9% |
| COc1cc(C(=S)NCc2ccccc2)cc(Br)c1O | -2.71% |
| O=C(NCC1CCCO1)C1CCN(C2CCN(C(=O)C3CCCCC3)CC2)CC1 (stereo not drawn) | -1.44% |
| Cc1ccc(NC2=C(Cl)C(=O)OC2OC(=O)c2ccccc2C)cc1 (stereo not drawn) | -14.9% |
| COCCCNC(=S)NNC(=O)C(O)(c1ccccc1)c1ccccc1 | 1.88% |
| O=C(/C=C/c1ccc(N2CCOCC2)cc1)c1ccccc1 | 27.9% (active) |
| Nc1cc(C(F)(F)F)ccc1N1CCOCC1 | 2.5% |
| COC(CNC(=O)Cn1ncc2ccsc2c1=O)OC | -15.6% |
| CSC(=S)N/N=C/c1c[nH]c2ccccc12 | -16.8% |
| COc1ccc(C2Nc3ccccc3C(=O)N2c2ccc(Cl)cc2)cc1Cn1cc([N+](=O)[O-])cn1 (stereo not drawn) | -3.28% |
| CCOC(=O)c1sc(NC(=O)CSc2nc(O)c(Cc3ccccc3)c(=O)[nH]2)nc1C | 1.47% |
| CC(=O)c1cc(C#N)c(N2CCCCC2)nc1C | 7.39% |
| O=C(COC(=O)c1cc(-c2cccs2)nn1-c1ccccc1)Nc1cc([N+](=O)[O-])ccc1Cl | 7.72% |
| CCOc1ccc(-n2cnnn2)cc1S(=O)(=O)N1CCC(C)CC1C (stereo not drawn) | -2.33% |
| Cc1ccccc1OCCOc1ccc([N+](=O)[O-])cc1/C=N/n1cnnc1 | -17.5% |
| Cn1cnnc1SCC(=O)Nc1ccc(N2CCOCC2)cc1 | -8.28% |
| CC(=O)c1ccc(N=C2SCCCN2C(=O)C2CCCCC2)cc1 | 0.78% |
| O=C(CN1CCCC1)N1CCN(c2ccccc2)CC1 | -1.74% |
| COc1cc(CN2CCNC(=O)C2CC(=O)NCCc2ncccc2C)cc(OC)c1 (stereo not drawn) | -11.2% |
| COc1ccc(-c2[nH]ncc2/C=N/NC(=O)c2cc(Br)ccc2O)c(OC)c1 | -5.73% |
| CCSc1nc(C)nc2c1oc1ccccc12 | 1.7% |
| CCC(=O)NC(=Nc1nc2ccccc2s1)NC(=O)CC | -5.21% |
| CCOC(=O)CCCN1CC(O)=C(c2nc3ccccc3s2)C1=N | -14.8% |
| CCN(CC)CCn1c(/N=C/c2cc(Br)ccc2O)nc2ccccc21 | 7.14% |

| Structure (SMILES) | inhibition |
| --- | --- |
| CCn1c(SCc2cc(=O)n3ccsc3n2)nc2ccccc21 | -21.4% |
| CCOc1ccc(N2C(=O)/C(=C/c3ccc(C)o3)N(C)C2=S)cc1 | -6.16% |
| CC(=O)C1C(c2ccc(Cl)cc2)c2c(n[nH]c2C)CC1(C)O (stereo not drawn) | -3.07% |
| Cc1[nH]c2ccccc2c1/C=N\NC(=O)Cn1nnc(-c2ccccc2)n1 | -5.01% |
| CC12CN(NC(=O)c3ccc(Cl)cc3)C3(C#N)CC1CCC23C (stereo not drawn) | 1.1% |
| COc1ccccc1N1N=C(c2cccs2)CC1c1ccccc1 (stereo not drawn) | 44.4% (active) |
| Cc1nc(N2CCN(c3ncccn3)CC2)c2oc3ccccc3c2n1 | 7.8% |
| COc1cc(NC(=S)N2CCCC(C)C2)cc(OC)c1OC (stereo not drawn) | 6.42% |
| O=C(NCc1ccco1)c1ccc(NS(=O)(=O)c2cccc([N+](=O)[O-])c2)cc1 | 11.7% |
| COc1cc(NC(=O)COC(=O)c2cnc(C)cn2)c(C)cc1[N+](=O)[O-] | 0.72% |
| COCCCNC(=O)C1CCC(CNS(=O)(=O)c2ccc(OC)cc2)CC1 (stereo not drawn) | 3.23% |
| O=C(c1ccc(F)cc1)c1cn(Cc2ccc(F)cc2)c2cc3c(cc2c1=O)OCCO3 | -6.89% |
| CC1CCN(C(=S)c2cccc(O)c2)CC1 | -6.27% |
| CCOC(=O)c1[nH]cnc1C(=O)Nc1ccccc1C | 4.26% |
| CCOc1cccc(/C=C/c2ccc3ccccc3n2)c1OC(C)=O | 8.04% |
| O=C(/C=C/c1ccc(F)cc1)Nc1cccc(S(=O)(=O)Nc2cccc(C(F)(F)F)c2)c1 | -0.34% |
| CCN(CC)c1ccc2c(Nc3ccccc3)c(C=O)c(=O)oc2c1 | 6.79% |
| C=C(C)C1CC=C(C)/C(=N\NC(=O)CNc2ccccc2OC)C1 (stereo not drawn) | 3.79% |
| O=C(/C=C/c1ccccc1)c1ccoc1 | 4.74% |
| Cc1nn(Cc2ccc(Cl)cc2)c(Cl)c1/C=N/NC(=O)CNc1ccccc1F | -10.4% |
| COC(=O)C1=NN(c2ccccc2)C2C(=O)N(c3ccccc3OC)C(=O)C12 (stereo not drawn) | 0.17% |
| COc1cccc(NCCC(=O)c2cccc([N+](=O)[O-])c2)c1 | 9.38% |
| O=C(c1ccc2ccccc2n1)N1CCN(c2ccccc2Cl)CC1 | -7.41% |
| COc1ccc(F)c(-c2nc(CN3CCC(c4ccccc4)CC3)c(C)o2)c1 | -6.39% |

| Structure (SMILES) | inhibition |
| --- | --- |
| O=C1CC(c2ccccc2)=NN1c1ccc([N+](=O)[O-])cc1 | 7.06% |
| CC(C)(C)C(=O)c1cnc(Nc2ccccc2)s1 | -8.48% |
| CN(c1ccccc1)c1nc(N)c([N+](=O)[O-])c(NCc2ccco2)n1 | -1.5% |
| Cc1ccc(Nc2c(F)c(F)c(F)c(F)c2C(=O)O)c(C)c1 | -9.32% |
| O=C(c1ccc(Cl)cc1)c1cnc(Nc2ccccc2)s1 | 25.8% (active) |
| CCOC(=O)c1c(N)sc(C(C)=O)c1C | 1.12% |
| COC(=O)c1cc(C)sc1NC(=O)CC1Nc2ccccc2NC1=O (stereo not drawn) | 5% |
| Cc1nc2ccccc2n1CC(=O)N/N=C/c1cccs1 | -1.34% |
| COC(=O)Cc1nc2ccccc2[nH]1 | 9.21% |
| S=c1[nH]nc(-c2ccccc2)n1/N=C/c1c[nH]c2ccccc12 | -1.22% |
| Cc1ccc(C)c(NC(=O)CCC(=O)N/N=C2/CC(=O)CC(C)(C)C2)c1 | 6.45% |
| O=C(/C=C/c1ccc(F)cc1)NCCNC(=O)/C=C/c1ccc(F)cc1 | -2.71% |
| N#CC1(NC(=O)COc2ccc3oc4ccccc4c3c2)CCCCC1 | -7.56% |
| CC(=O)Nc1ccc(NC(=O)COc2ccc(S(=O)(=O)NC(C)c3ccccc3)cc2)cc1 (stereo not drawn) | -6.49% |
| C=CCN1C(=O)C(O)(CC(=O)c2ccccn2)c2ccccc21 (stereo not drawn) | 0.55% |
| CCC(C)(C)NC(=O)C(c1ccccn1)N(C(=O)c1csnn1)c1ccccc1 (stereo not drawn) | 2% |
| CS(=O)(=O)N(Cc1ccccc1Cl)c1ccc(C(=O)NCc2cccnc2)cc1 | -15.2% |
| CCn1cc(-c2cc(C(=O)O)on2)c(C)n1 | 1.59% |
| Cn1nnnc1-c1cc(Cl)cc(Cl)c1 | -10.5% |
| Cc1cccc(COc2ccccc2/C=N/Nc2ccc([N+](=O)[O-])cc2)c1 | 28.7% (active) |
| COC(=O)/C(=C1\Oc2ccc(C(C)(C)C)cc2S1)C(F)(F)F | 6.06% |
| Cc1ccc(NC(=O)c2ccccn2)cc1S(=O)(=O)N1CCOCC1 | -12.9% |
| Cc1c(Cl)cccc1NC(=S)N(Cc1ccccc1)Cc1cccnc1 | 1.23% |
| COc1cc(OC)c(C(=O)Nc2ccccc2-c2ccccc2)cc1OC | -14% |

| Structure (SMILES) | inhibition |
| --- | --- |
| O=[N+]([O-])c1ccc(N2CCN(CC(O)COc3ccccc3)CC2)cc1 (stereo not drawn) | 5.02% |
| COc1cccc(OC)c1C(=O)NC(=S)Nc1ccc(N2CCOCC2)c(Cl)c1 | -0.95% |
| O=c1c2cc3c(=O)n(CC4CCCO4)c(=O)c3cc2c(=O)n1CC1CCCO1 (stereo not drawn) | 0.88% |
| CCOC(=O)C1=C(CC)Nc2ccccc2N=C1N | -10.4% |
| COc1ccc(S(=O)(=O)N2CN(CCc3ccc(OC)c(OC)c3)c3nc4ccccc4nc32)cc1 | 3.83% |
| COc1cccc(OC)c1C(=O)Nc1ccc(Cc2ccncc2)cc1 | 13.9% |
| CC1=NN(c2cccc(Cl)c2)C(=O)C12CC(C)=C(C)CS2 (stereo not drawn) | 2.14% |
| CC/S(CC1CC1(Cl)Cl)=N\S(=O)(=O)c1ccc(C)cc1 (stereo not drawn) | -3.44% |
| CSCCC(NS(=O)(=O)c1ccc2c(c1)oc(=O)n2C)C(=O)NC1CCCc2ccccc21 (stereo not drawn) | 7.47% |
| CSc1ccc(/C=N/N2CCN(Cc3ccccc3Cl)CC2)cc1 | 8.51% |
| O=C(Nc1ccc(Br)cn1)c1ccc([N+](=O)[O-])cc1Cl | 0.87% |
| O=C1Nc2ccccc2C12Nc1ccccc1S2 (stereo not drawn) | -1.86% |
| CCN(CC)c1ccc2oc(=O)c(C)nc2c1 | 26.6% (active) |
| CN(C)CCCCCN(C)Cc1cc2ccccc2o1 | 6.13% |
| CCOc1ccc(NC(=O)CN(C)CC(=O)NC(C)c2ccccc2)cc1OCC (stereo not drawn) | -3.92% |
| O=C(NNC(=S)Nc1ccccc1)c1cccc(S(=O)(=O)N2CCOCC2)c1 | -2.25% |
| Cc1nn(C)c(C)c1CN(C(=O)CCc1nnc(Cc2c[nH]c3ccccc23)o1)C(C)C | -4.71% |
| CC(=O)Nc1ccc(C(=O)CSc2nc3ccc(C)cc3[nH]2)cc1 | 5.15% |
| CC(=O)c1c(C)[nH]c(C(=O)OCC(=O)Nc2sc3c(c2C#N)CCCC3)c1C | -2.59% |
| CCCn1c(=S)[nH]c2ccc(C(F)(F)F)cc21 | -6.93% |
| COc1ccc2cc(CCl)c(Cl)nc2c1 | 2.67% |
